# Laboratory results taken from ChEMBL document CHEMBL3433997, “St. Jude Leishmania screening dataset” (2016).
# Target: Solute carrier family 2, facilitated glucose transporter member 1 (Homo sapiens) (UniProt P11166)
# Assay: ST_JUDE_LEISH: Cytotoxicity at 2uM final concentration against transgenic Leishmania Mexicana promastigotes LmGLUT1 that are glucose transport deficient and complemented with the human glucose transporter GLUT1. Activity is measured by DNA content using SYBR green in vitro
# Type: functional
# Chain of Solute carrier family 2, facilitated glucose transporter member 1 (Homo sapiens) (P11166 whole entry): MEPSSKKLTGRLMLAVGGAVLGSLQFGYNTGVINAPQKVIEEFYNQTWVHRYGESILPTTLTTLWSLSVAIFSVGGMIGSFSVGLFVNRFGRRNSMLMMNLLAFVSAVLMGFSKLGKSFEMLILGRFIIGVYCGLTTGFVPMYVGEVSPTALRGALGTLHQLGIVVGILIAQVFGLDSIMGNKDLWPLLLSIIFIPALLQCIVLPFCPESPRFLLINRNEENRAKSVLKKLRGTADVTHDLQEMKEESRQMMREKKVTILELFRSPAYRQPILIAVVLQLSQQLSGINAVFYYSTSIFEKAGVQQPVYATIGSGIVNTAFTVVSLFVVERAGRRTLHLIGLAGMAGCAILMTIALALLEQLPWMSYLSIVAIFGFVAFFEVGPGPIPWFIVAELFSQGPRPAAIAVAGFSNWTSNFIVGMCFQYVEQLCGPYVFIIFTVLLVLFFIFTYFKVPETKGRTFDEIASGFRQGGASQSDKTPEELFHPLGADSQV
row,Structure (SMILES),inhibition [%]
1,O=C(/C=C/c1ccc(Cl)c(Cl)c1)NCCCCN1CCCN(C(=O)Nc2cc(Cl)cc(Cl)c2)CC1,0.48
2,Oc1ccc(Cl)cc1CN1CCC2(CCCN(CC3CCC3)C2)C1 (stereo not given),-3
3,CN(C)Cc1cccc2nc(-c3csc(Cc4cc(Cl)ccc4OCc4ccccc4)n3)[nH]c12,6.3
4,CCCCC#Cc1cnc2nc(N)[nH]c(=O)c2n1,1.66
5,O=C(N[C@@H](CC1CCCCC1)C(=O)NC1CCCc2ccccc21)c1ccc(O)c(-c2cccc(C(F)(F)F)c2)c1 (stereo not given in full),4.07
6,CCOC(=O)C(C(=O)OCC)c1nc(C)ns1,-1.35
7,CN(C)CCOc1ccc2c(=O)cc(CCc3cccc(F)c3F)n(CC(=O)N(C)Cc3ccc(-c4ccc(C(F)(F)F)cc4)cc3)c2c1,-1.05
8,COc1ccc(-c2nnc(Sc3ccc(C#N)c([N+](=O)[O-])c3)n2CC(C)C)cc1,0.96
9,CC1(C)N=C(NC(=O)c2cc([N+](=O)[O-])cc([N+](=O)[O-])c2)N=C(N)N1OCc1cccc2ccccc12,-1.97
10,Cc1ccc(C2(C)CN(CCCOc3cccc(-c4ccc(C(=O)NC(C)C)cc4)c3)CCO2)cc1 (stereo not given),0.12
11,CCOc1cc(C(=O)Nc2ccccc2N2CCN(S(C)(=O)=O)CC2)cc(OCC)c1OCC,3.72
12,N=C(N)NC(=O)Nc1cc(Br)c(Cl)c(Br)c1,-0.91
13,O=C(c1ccco1)c1cn(CCOc2ccccc2)c2ccccc12,1.36
14,O=C(/C=C/c1ccc(Cl)c(Cl)c1)NC1CCC(CN2CCC(c3nc4ccccc4n3CCCO)CC2)CC1 (stereo not given),0.86
15,Cc1ncccc1C(=O)Nc1cccc(-c2cccc(-c3nc4cc(C(F)(F)F)ccc4[nH]3)c2)c1,0.73
16,CCOc1cc(Cc2cnc(N)nc2N)cc(OCC)c1O,1.1
17,O=S(=O)(NCCN1CCCC1)c1ccc(-c2cccc(CNCc3ccc(F)cc3)c2)cc1F,3.24
18,CC(C)c1ccc(NC(=O)c2cccc(CN3CCCN(Cc4cccc(C#N)c4)CC3)c2)cc1,6.55
19,COc1ccc(CCN(C)CCc2ccc(NC(=O)c3cccc4c(=O)c5ccccc5sc34)cc2)cc1,2.21
20,Cc1nc2nc(N)nc(N)c2c(C)c1Cc1cccc(C(F)(F)F)c1,-1.41

row,Structure (SMILES),inhibition [%]
1,CCN(CC)CCCN(C(=O)Nc1cc(F)cc(F)c1)c1nc(-c2ccc(F)cc2)cs1,1.8
2,CN(C)CCCNCc1ccc(-c2ccc(C(F)(F)F)cc2)cc1,5.63
3,Cc1cc(-c2ccc3c(c2)CCN(CCC2CCC(NC(=O)/C=C/c4ccccc4F)CC2)CC3)on1 (stereo not given),11
4,CCn1ccc2c(N3CCCC3=O)cc(C(=O)N[C@@H](Cc3ccccc3)[C@H](O)CNC3CCCCC3)cc21,4.2
5,CN(C)CCCNc1ncnc2c1[nH]c1ccc(Br)cc12,1.44
6,N#Cc1cc(C(=O)c2cc(Cl)ccc2O)cn(-c2cc(Cl)cc(Cl)c2)c1=O,2.16
7,Cc1nn(C)c(C)c1CN(Cc1nc(-c2cccc(Oc3ccccc3)c2)oc1C)C1CC1,4.08
8,CCN1CCC(N(Cc2ccc(-c3ccc(C(F)(F)F)cc3)cc2)C(=O)Cn2nc(C)c(=O)cc2SCc2ccc(F)cc2)CC1,0.5
9,O=C(Nc1ccc(F)cc1)c1ccc(C(=O)NC2CCN(CC3CCCCC3)CC2)cc1,19.2
10,Cc1nc(-c2cccc(NCc3ccccc3)c2)[nH]c1C,6.94
11,CS(=O)(=O)Nc1ccc2[nH]cc(C3CCN(CC(O)C4CCN(C(=O)/C=C/c5ccc(Cl)c(Cl)c5)CC4)CC3)c2c1 (stereo not given),4.85
12,N#Cc1ccc(-c2ccc(C(=O)NCCCCN3CCC(c4nc5ccccc5[nH]4)CC3)cc2)cc1,2.16
13,Cc1cccc(CN2CCCN(Cc3ccc(C(=O)Nc4ccc(C(C)(C)C)cc4)cc3)CC2)c1,1.47
14,Fc1cccc(COc2ccc(Nc3ncnc4ccc(C#C[C@H]5CCCN5)cc34)cc2Cl)c1,1.39
15,O=C(Nc1ccc([N+](=O)[O-])cc1Cl)c1cc(Br)cc(Cc2ccccc2)c1O,3.27
16,COc1ccc(CNC2CCN(C)CC2)cc1-c1ccc(S(=O)(=O)NCC2CCCO2)s1 (stereo not given),3.99
17,Cc1[nH]c(C)c(Cc2ccc(Oc3ccc(OC(F)(F)F)cc3)cc2)c(=O)c1Br,-0.67
18,O=C(Nc1ccon1)c1cc(-c2cccnc2)nc2ccc(Br)cc12,2.83
19,CC(C)(C)CNCC(C)(C)c1nc(-c2ccc(Cl)c(O)c2)c(-c2ccncc2)[nH]1,-1.13
20,CCCCCCN1CCCN(Cc2ccc(C(=O)Nc3ccc(C(C)(C)C)cc3)cc2)CC1,4.82
